The panel holds about 83,000 compounds, 20% with a hit somewhere; the sample as a whole holds those more often.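 Compound tested at a single concentration for 48 hours in 96-well plates; a percent growth value below 10 was scored as active.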 Unmarked numbers belong to inactive results. Calls of active or inactive are those of the source.
How the values were obtained:
Experiment in all cases: NCI-60 one-dose screen, 48 h (100 = growth as untreated, 0 = no growth, -100 = all killed)
Conditions in all cases: 10 µM unless noted
NCI-H23 lung = tested on: NCI-H23 lung
NCI-H226 lung = tested on: NCI-H226 lung
NCI-H322M lung = tested on: NCI-H322M lung
HOP-62 NSCLC = tested on: HOP-62 NSCLC
NCI-H460 lung = tested on: NCI-H460 lung
NCI-H522 lung = tested on: NCI-H522 lung
A549/ATCC NSCLC = tested on: A549/ATCC NSCLC
786-0 renal = tested on: 786-0 renal
COLO 205 colon = tested on: COLO 205 colon
DU-145 prostate = tested on: DU-145 prostate
K-562 leukemia = tested on: K-562 leukemia
MALME-3M melanoma = tested on: MALME-3M melanoma
MDA-MB-231 breast = tested on: MDA-MB-231 breast
RXF 393 renal = tested on: RXF 393 renal
SF-268 CNS = tested on: SF-268 CNS
SF-295 CNS = tested on: SF-295 CNS
SF-539 CNS = tested on: SF-539 CNS
UACC-257 melanoma = tested on: UACC-257 melanoma
M14 melanoma = tested on: M14 melanoma
HOP-92 NSCLC = tested on: HOP-92 NSCLC

CCOC(=O)CSc1ncnc2c1c(-c1ccccc1)c(-c1ccccc1)n2-c1ccc(C)cc1
growth (NCI-H23 lung): 75% | growth (NCI-H226 lung): 77.8% | growth (NCI-H322M lung): 94.4% | growth (HOP-62 NSCLC): 64.8% | growth (NCI-H460 lung): 76.6% | growth (NCI-H522 lung): 47.3% | growth (A549/ATCC NSCLC): 72.5% | growth (786-0 renal): 80.9% | growth (COLO 205 colon): 63.7% | growth (DU-145 prostate): 74.4% | growth (K-562 leukemia): 38% | growth (MALME-3M melanoma): 62.1% | growth (MDA-MB-231 breast): 85.7% | growth (RXF 393 renal): 105% | growth (SF-268 CNS): 86.2% | growth (SF-295 CNS): 76.2% | growth (SF-539 CNS): 86.2% | growth (UACC-257 melanoma): 51.9% | growth (M14 melanoma): 75.6%

CC(=O)c1cc(O)c2ccccc2c1O
growth (NCI-H23 lung): 85.9% | growth (NCI-H226 lung): 92.9% | growth (NCI-H322M lung): 105% | growth (HOP-62 NSCLC): 87.4% | growth (HOP-92 NSCLC): 92.6% | growth (NCI-H522 lung): 78.7% | growth (A549/ATCC NSCLC): 99.7% | growth (786-0 renal): 97.8% | growth (DU-145 prostate): 126% | growth (K-562 leukemia): 58% | growth (MALME-3M melanoma): 95.9% | growth (MDA-MB-231 breast): 87.2% | growth (RXF 393 renal): 111% | growth (SF-268 CNS): 124% | growth (SF-295 CNS): 108% | growth (SF-539 CNS): 97.5% | growth (UACC-257 melanoma): 96.5% | growth (M14 melanoma): 105%

Cn1ccnc1C(=O)C(=O)Nc1ccc(CC(=O)Nc2ccccc2)cc1
growth (NCI-H23 lung): 104% | growth (NCI-H226 lung): 96.4% | growth (NCI-H322M lung): 102% | growth (HOP-62 NSCLC): 107% | growth (NCI-H522 lung): 99.5% | growth (A549/ATCC NSCLC): 108% | growth (786-0 renal): 104% | growth (COLO 205 colon): 109% | growth (DU-145 prostate): 104% | growth (K-562 leukemia): 111% | growth (MALME-3M melanoma): 101% | growth (MDA-MB-231 breast): 109% | growth (RXF 393 renal): 102% | growth (SF-268 CNS): 96.7% | growth (SF-295 CNS): 106% | growth (SF-539 CNS): 99.4% | growth (UACC-257 melanoma): 110% | growth (M14 melanoma): 104%

CCN1C(=O)N(CC)C2C1NN=c1s/c(=C\c3cccc([N+](=O)[O-])c3)c(=O)n12 (stereo not drawn)
growth (NCI-H23 lung): 36.4% | growth (NCI-H226 lung): 58.2% | growth (NCI-H322M lung): 45.5% | growth (HOP-62 NSCLC): 40% | growth (NCI-H522 lung): -4.92% (active) | growth (A549/ATCC NSCLC): 20.2% | growth (786-0 renal): 25% | growth (COLO 205 colon): 1.16% (active) | growth (DU-145 prostate): 8.55% (active) | growth (K-562 leukemia): 10.5% | growth (MALME-3M melanoma): 47.4% | growth (MDA-MB-231 breast): 12.4% | growth (RXF 393 renal): 31.4% | growth (SF-268 CNS): 54% | growth (SF-295 CNS): 15% | growth (SF-539 CNS): -4.28% (active) | growth (UACC-257 melanoma): 59.7% | growth (M14 melanoma): 12.2%

CC1(C)CC[C@]2(c3nnc(-c4ccncc4)o3)CC[C@H]3C(=CC[C@H]4[C@@]3(C)CC[C@H]3C(C)(C)C(=O)CC[C@]43C)[C@@H]2C1
growth (NCI-H23 lung): 71.7% | growth (NCI-H226 lung): 60.6% | growth (NCI-H322M lung): 94.4% | growth (HOP-62 NSCLC): 85.7% | growth (HOP-92 NSCLC): 76% | growth (NCI-H522 lung): 64.2% | growth (A549/ATCC NSCLC): 73.9% | growth (786-0 renal): 66.3% | growth (DU-145 prostate): 86.3% | growth (K-562 leukemia): 40.8% | growth (MALME-3M melanoma): 86.9% | growth (MDA-MB-231 breast): 72.8% | growth (RXF 393 renal): 79% | growth (SF-268 CNS): 81.4% | growth (SF-295 CNS): 89.7% | growth (SF-539 CNS): 76.3% | growth (UACC-257 melanoma): 70.6% | growth (M14 melanoma): 84%

CCCCC(=O)c1ccco1
growth (NCI-H23 lung): 89.2% | growth (NCI-H226 lung): 95.1% | growth (NCI-H322M lung): 105% | growth (HOP-62 NSCLC): 88.7% | growth (HOP-92 NSCLC): 99.9% | growth (NCI-H522 lung): 92.2% | growth (A549/ATCC NSCLC): 97.9% | growth (786-0 renal): 97.5% | growth (COLO 205 colon): 104% | growth (DU-145 prostate): 98.6% | growth (K-562 leukemia): 104% | growth (MALME-3M melanoma): 103% | growth (MDA-MB-231 breast): 98.7% | growth (RXF 393 renal): 97.6% | growth (SF-268 CNS): 96% | growth (SF-295 CNS): 101% | growth (SF-539 CNS): 99.5% | growth (UACC-257 melanoma): 105% | growth (M14 melanoma): 90.6%

CN1C(=O)/C(=C/c2ccc(C(=O)Nc3ncc(Cc4ccc(Cl)cc4)s3)cc2)SC1=S
growth (NCI-H23 lung): 65.7% | growth (NCI-H226 lung): 71.5% | growth (NCI-H322M lung): 56% | growth (HOP-62 NSCLC): 49.7% | growth (NCI-H522 lung): 36.4% | growth (A549/ATCC NSCLC): 48.5% | growth (786-0 renal): 47.5% | growth (DU-145 prostate): 47.1% | growth (K-562 leukemia): 38.4% | growth (MALME-3M melanoma): 50.9% | growth (MDA-MB-231 breast): 58% | growth (RXF 393 renal): 48.3% | growth (SF-268 CNS): 56.8% | growth (SF-295 CNS): 33% | growth (SF-539 CNS): 47.3% | growth (UACC-257 melanoma): 67.1% | growth (M14 melanoma): 16.3%

Fc1cc2c(cc1Cl)N(c1ncnc3ccc(-c4cnc5[nH]ncc5c4)cc13)CC2
growth (NCI-H23 lung): 73.3% | growth (NCI-H226 lung): 49.5% | growth (NCI-H322M lung): 52.1% | growth (HOP-62 NSCLC): 54.8% | growth (HOP-92 NSCLC): 34.5% | growth (NCI-H522 lung): 55.9% | growth (A549/ATCC NSCLC): 44% | growth (786-0 renal): 65% | growth (DU-145 prostate): 56.2% | growth (K-562 leukemia): 77.5% | growth (MALME-3M melanoma): 77.3% | growth (MDA-MB-231 breast): 52.7% | growth (RXF 393 renal): 38.5% | growth (SF-268 CNS): 57.3% | growth (SF-295 CNS): 72.9% | growth (SF-539 CNS): 68.2% | growth (UACC-257 melanoma): 86.3% | growth (M14 melanoma): 85.5%

COc1cc(C(=O)n2nc(N3CCN(C)CC3)c3cc(N)ccc32)cc(OC)c1OC
growth (NCI-H23 lung): 38.3% | growth (NCI-H226 lung): 47.6% | growth (NCI-H322M lung): 58.6% | growth (HOP-62 NSCLC): 32.5% | growth (HOP-92 NSCLC): 43% | growth (NCI-H522 lung): -7.31% (active) | growth (A549/ATCC NSCLC): 65.3% | growth (786-0 renal): 24.7% | growth (DU-145 prostate): 22.5% | growth (K-562 leukemia): 10.4% | growth (MALME-3M melanoma): 65.3% | growth (MDA-MB-231 breast): 50.3% | growth (RXF 393 renal): -13.3% (active) | growth (SF-268 CNS): 47.2% | growth (SF-295 CNS): 4.42% (active) | growth (SF-539 CNS): -14.1% (active) | growth (UACC-257 melanoma): 85.3% | growth (M14 melanoma): 2.63% (active)
